Experiment [1] relates to Vero E6 infected with SARS-CoV-2. Nature of the experiment: morphology score (similarity to uninfected cells); higher = more like uninfected cells. The following applies: 24 h.
Experiment [2] shares this test system. Nature of the experiment: SARS-CoV-2 infection rate relative to infected DMSO; higher = more infection, active = 60 or less. The following applies: 24 h.

In the case of `NC(N)=Nc1nc(CSCCN/C=N/S(=O)(=O)c2ccc(Br)cc2)cs1` [ebrotidine] (10 µM), the morphology score in experiment [1] worked out at 0.0177. In addition, the SARS-CoV-2 infection rate in experiment [2] was 97% (inactive).

`CN(C)CCc1ccc(O)cc1` [hordenine] (10 µM): the morphology score in experiment [1] was found to be 0.163. Further, the SARS-CoV-2 infection rate in experiment [2] was 90.5% (inactive).

As for `CC(=O)Nc1ccc(C(=O)Nc2ccccc2N)cc1` [tacedinaline] (0.833333 µM), the morphology score in experiment [1] is -0.0863. Further, in experiment [2], the SARS-CoV-2 infection rate is 110% (inactive).

Turning to `CCCCCCCCCC(=O)O[C@H]1CC[C@H]2[C@@H]3CCC4=CC(=O)CC[C@@H]4[C@H]3CC[C@]12C` [Nandrolone decanoate] (10 µM), in experiment [1], the morphology score was -0.019. Moreover, in experiment [2], the SARS-CoV-2 infection rate is 103% (inactive).

For the compound `CCCCCn1cc(C(=O)NC23CC4CC(CC(C4)C2)C3)c(=O)c2cc(-c3ccccc3)ccc21` (10 µM), the morphology score in experiment [1] amounted to 0.119. Further, the SARS-CoV-2 infection rate in experiment [2] was 107% (inactive).

Consider `C=CCSCC1Nc2cc(Cl)c(S(N)(=O)=O)cc2S(=O)(=O)N1` (configuration not stated) [althiazide] (10 µM), for which the morphology score in experiment [1] is -0.00232. Moreover, in experiment [2], the SARS-CoV-2 infection rate is 98% (inactive).

With `CN1CC(=O)NC1=N` [creatinine] (10 µM), the morphology score in experiment [1] came out at 0.0578. Besides, in experiment [2], the SARS-CoV-2 infection rate is 99.5% (inactive).

In the case of `Nc1nc(=O)c2nc(CNc3ccc(C(=O)N[C@@H](CCC(=O)O)C(=O)O)cc3)cnc2[nH]1` [folic-acid] (10 µM), in experiment [1], the morphology score was 0.207. Further, the SARS-CoV-2 infection rate in experiment [2] was 102% (inactive).

In the case of `COc1cc(C)[nH]c(=O)c1CNC(=O)c1c(C)n([C@H](C)C2CCOCC2)c2ccccc12` (10 µM), the morphology score in experiment [1] was 0.0908. In addition, the SARS-CoV-2 infection rate in experiment [2] is 96.5% (inactive).

Compound `[Cl][Ru-]([Cl])([Cl])[Cl].[Na+].c1ccc2[nH]ncc2c1.c1ccc2[nH]ncc2c1` (10 µM) showed a morphology score in experiment [1] of 0.443. The SARS-CoV-2 infection rate in experiment [2] is 43% (active).

As to `Cc1cc(OCC(=O)O)cc(C)c1Cc1ccc(O)c(C(C)C)c1` [sobetirome] (10 µM), the morphology score in experiment [1] was determined as 0.0763. Moreover, the SARS-CoV-2 infection rate in experiment [2] was 103% (inactive).
